# Assay outcomes deposited in PubChem by several laboratories.
# The list is not random: actives were taken first. Their share in the collection is about 2%.
# CF NFkB inh: cystic fibrosis NF-kB activation inhibition | KKLEB NF-kB-GFP reporter, PAF-induced, GFP fluorescence overnight | inhibition, % at 5 µM | actives 0.86% (n = 360,000);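 active = at least 50% inhibition at 5 µM, scaled per plate between neutral and stimulator controls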;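 also: PAF is a Pseudomonas aeruginosa culture filtrate used as stimulus; plate controls were PAF-stimulated DMSO wells for no effect and unstimulated DMSO wells for full effect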
# EWS-Fli block: blocks EWS/Fli oncoprotein-driven transcription. AID 651661. inhibition, % at 12.6 µM. actives 0.67% (n = 350,000). A673 NR0B1-luciferase reporter, viability-normalised;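 active = mean inhibition of at least 50% after viability correction, with every replicate also passing that limit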;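 also: firefly luciferase signal divided by Alamar Blue viability fluorescence both relative to DMSO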
# Shn3 inh set2: inhibitors of Schnurri-3 3'UTR reporter in osteoblasts; inhibition, % at 12.5 µM; actives 0.52% (n = 360,000); Clone20 osteoblast Shn3 3'UTR firefly luciferase, 24 h; AID 588674;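 active = mean inhibition of at least 75% with every replicate also reaching 75%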;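 also: 0% = median of neutral control wells and 100% = pilot-screen positive control compound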
# PAX8 inh HTS: inhibitors of PAX8 transcriptional activity in RMG-I cells; RMG-I TPO-luciferase reporter, SteadyGlo, 24 h; inhibition, % at 12.6 µM; actives 1.2% (n = 360,000); AID 652154;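 active = mean replicate inhibition at least 60% with every replicate also reaching 60%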;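 also: luciferase light reporting Pax8 driven TPO promoter activity; plate controls were median of neutral control wells for no effect and mitoxantrone controls for full effect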
# LGR2 inh: Drosophila LGR2 receptor signaling inhibition. actives 0.35% (n = 380,000). AID 720647. inhibition, % at 9.99 µM. HEK293 LGR2, CRE-luciferase, bursicon-stimulated, 4 h;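 active = drop in luminescence signal, shown as inhibition above about 50% in the replicate tests, limit read from the data, passing the limit was not always enough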;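 also: agonist challenge used bursicon conditioned medium at about half maximal strength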
# KKLEB cytotox: CF airway cell cytotoxicity counter-screen | actives 0.36% (n = 360,000) | AID 602141 | activity change (cytotoxicity), % at 5 µM | KKLEB CF airway cells viability, ATPlite luminescence, overnight; active compounds read low; cells stimulated with P. aeruginosa culture filtrate;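 active = corrected activity change at or below -50% at 5 µM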
# CF NFkB conf: confirmation of cystic fibrosis induced NF-kB inhibitors | shares compounds with CF NFkB inh | KKLEB CF airway cells, PAF-induced NF-kB-GFP fluorescence, overnight | inhibition, % at 5 µM | actives 64% (n = 1,300) | AID 602472; in the data active = inhibition above about 40%;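 also: stimulus PAF is a Pseudomonas aeruginosa filtrate and not platelet activating factor; plate controls were DMSO wells with stimulus for no effect and unstimulated DMSO wells for full effect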
# Starred values were filed as active, the others as inactive; ? = inconclusive; nt = no result given.
SMILES,CF NFkB inh,EWS-Fli block,Shn3 inh set2,PAX8 inh HTS,LGR2 inh,KKLEB cytotox,CF NFkB conf
COc1ccc(/C=C/C(=O)Nc2ccc(OC)nc2)cc1,11.0,-41.5,-7.9,-25.5,-29.0,1.8,nt
NC(c1csc(NC(=O)Nc2cccc(Cl)c2)n1)c1ccccc1Cl (centres undefined),91.1*,0.5,2.3,-16.5,42.0,-15.6,76.8*
Cn1nnnc1Sc1ncnc2scc(-c3ccc[nH]3)c12,83.0*,-16.2,70.9,99.1*,45.0,-8.9,64.3*
COc1ccc(-c2sc3cc(OC)c(OC)cc3c2C#CCCO)cc1,11.4,-1.5,22.2,9.5,0.0,-10.6,nt
CCCN(C)C[C@H]1OCCCC[C@@H](C)Oc2ccc(NS(=O)(=O)c3ccccc3)cc2C(=O)N([C@H](C)CO)C[C@H]1C,nt,-0.7,nt,17.6,2.8,nt,nt
C[C@H](CO)N1C[C@H](C)[C@H](CN(C)Cc2ccc(C(=O)O)cc2)OCCCC[C@H](C)Oc2ccc(NS(=O)(=O)c3ccc(Cl)cc3)cc2C1=O,nt,-5.1,nt,-35.8,4.3,nt,nt
COCCN1Cc2cccc(C(=O)Nc3cccc(-c4nc5ccccc5[nH]4)c3)c2C1=O,56.7*,0.6,8.9,11.6,-4.3,-20.5,67.6*
N#C[C@@H]1[C@H](c2ccc(C#Cc3ccccc3F)cc2)[C@@H](CO)N1C(=O)C1CCC1,nt,37.7,nt,32.2,?,nt,nt
Cc1ccc(C(=O)Nc2cccc(C(F)(F)F)c2)cc1Nc1cnccn1,50.8*,-18.7,11.6,3.1,5.0,-0.2,42.9*
O=C(Nc1ccc(Br)c2ccccc12)c1ccc2ccccc2c1O,53.6*,-3.2,53.8,-11.8,30.3,-46.5,72.7*
CC1CCN(Cc2c(C(=O)N/N=C/c3ccc(C(C)(C)C)cc3)nnn2-c2nonc2N)CC1,52.9*,nt,56.9,-12.0,21.7,-41.0,62.5*
Cc1noc(C)c1S(=O)(=O)Nc1ccc2c(c1)C(=O)N([C@H](C)CO)C[C@@H](C)[C@H](CN(C)Cc1ccc(C(F)(F)F)cc1)OCCCC[C@@H](C)O2,nt,nt,nt,?,6.5,nt,nt
C[C@@H]1CN([C@@H](C)CO)C(=O)Cc2cc(NS(C)(=O)=O)ccc2O[C@H]1CN(C)Cc1ccc(C(=O)O)cc1,nt,3.7,nt,-22.5,2.7,nt,nt
O=C(c1ccc(F)cc1)N1CC(=O)N2[C@@H](CO)[C@H](c3ccc(/C=C/c4ccccc4)cc3)[C@@H]2C1,nt,1.7,nt,1.6,24.7,nt,nt
CN(C)C(=O)c1ccc(-c2ccc([C@@H]3[C@@H](CO)N4C(=O)CN(C(=O)C5CC5)C[C@H]34)cc2)cc1,nt,-3.4,nt,-6.1,-9.1,nt,nt
CCC(=NCCc1c(C)[nH]c2ccc(C)cc12)C1=C(O)CC(c2ccccc2)CC1=O (centres undefined),57.3*,nt,12.1,37.0,-1.5,-20.5,77.7*
COc1cc2c(c(OC)c1OC)-c1ccc(NCc3ccccc3)c(=O)cc1C(NC(C)=O)CC2 (centres undefined),63.6*,36.2,21.4,84.3*,-10.1,-37.0,86.6*
ON=C1c2ccccc2-c2cc(Br)ccc21,77.8*,1.2,-4.2,6.6,nt,-5.8,73.0*
C=CCNC(=S)Nc1sc2c(c1C(N)=O)CCCC2,11.3,-19.3,-35.2,-59.0,-7.8,-0.8,nt
Nc1ccn([C@@H]2O[C@H](CO)[C@@H](O)[C@@H]2O)c(=O)n1,-23.5,43.1,75.9,36.1,2.8,5.0,nt
Cc1noc(C)c1S(=O)(=O)N(C)C[C@H]1OCCCC[C@H](C)Oc2ccc(NS(C)(=O)=O)cc2C(=O)N([C@@H](C)CO)C[C@@H]1C,nt,-5.0,nt,nt,nt,nt,nt
CCOC(=O)c1c(C)[nH]c(C(=O)OCC(=O)Nc2cc(C)ccc2OC)c1C,50.5*,nt,25.1,nt,nt,-41.7,38.8
CCCC(=O)N1CCN(c2ccc(NC(=O)c3ccc([N+](=O)[O-])o3)cc2Cl)CC1,73.9*,71.3*,95.8*,103.7*,23.4,-35.9,35.1
